These results are taken from PubChem BioAssay (NCI).

Compounds without any hit were thinned out: in the full panel of roughly 83,000, 20% have a hit.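 Interpretation: 100, growth as untreated; towards 0, rising growth inhibition; 0, no net growth; 0 to -100, cell death. Compounds scoring below 10 were considered active.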 A number with no mark means an inactive call. Active and inactive are the calls of the source.

What all share (assay): NCI-60 one-dose screen, 48 h (100 = growth as untreated, 0 = no growth, -100 = all killed)
Common to all, as to details: 10 µM unless noted

Assay [1] deals with DU-145 prostate.
The test system of assay [2] is K-562 leukemia.
The subject of assay [3] is MALME-3M melanoma.
Assay [4] relates to MDA-MB-231 breast.
The test system of assay [5] is RXF 393 renal.
For assay [6], the system named is SF-268 CNS.
In assay [7] the test system is SF-295 CNS.
Assay [8] relates to SF-539 CNS.
Assay [9] concerns UACC-257 melanoma.
The test system of assay [10] is M14 melanoma.

As to `NC(=S)c1cn(C2OC(CO)C(O)C2O)c2ncnc(N)c12` (stereo not given), the growth is -18.8% (active) in assay [1]; -42.3% (active) in [2]; -30.5% (active) in assay [3]; -9.11% (active) in [4]; -55.9% (active) in assay [5]; -20.9% (active) in [6]. Also, the growth in [7] is -3.13% (active); in assay [8], -53.1% (active); in assay [9] it was -1.27% (active); in assay [10], -57.9% (active).

For `CCOC(=O)[C@@H](C)C[C@H](Cc1ccccc1)NC(=O)c1csc([C@@H](C[C@H](C(C)C)N(C)C(=O)[C@H](CC)NC(=O)[C@H]2CCCCN2C)OC(C)=O)n1`, the growth was 5.21% (active) in assay [1]; 6.71% (active) in assay [2]; 71.7% in assay [3]; 5.4% (active) in [4]; 28.8% in [5]; 29.1% in assay [6]. Further, the growth in assay [7] is 1.53% (active); in [8] it was -9.33% (active); in assay [9], 39.1%; in assay [10] it was -25.7% (active).

For `COc1cc(C=Nc2cccc(C(=O)O)c2)ccc1N(CCCl)CCCl`, the growth in assay [1] is 111%; in assay [2], 101%; in assay [3] it was 84.4%; in [4], 106%; in assay [5], 99.4%; in assay [6], 113%. Besides, the growth in [7] was 98.3%; in [8], 102%; in assay [9], 85.1%; in [10], 104%.

In the case of `CC[C@H](C)[C@H](NC(=O)[C@H]1CCCCN1C)C(=O)N(C)[C@H](C[C@@H](OC(C)=O)c1cccc(C(=O)N[C@@H](Cc2ccccc2)C[C@H](C)C(=O)O)n1)C(C)C`, the growth is -16.1% (active) in [1]; 7.77% (active) in assay [2]; 64.1% in assay [3]; -0.17% (active) in [4]; 31.2% in assay [5]; 18% in assay [6]. The growth in assay [7] is 2.98% (active); in assay [8], -10.7% (active); in assay [9], 47.9%; in assay [10] it was 10%.

For `c1cnc2[nH]cc(-c3csc(-c4cn(CCCCN5CCCCC5)c5ccccc45)n3)c2c1`, the growth in assay [1] was 107%; in [2] it was 10.9%; in [3] it was 92.8%; in [4], 83.3%; in assay [5], 87.3%; in [6] it was 86.1%. The growth in [7] is 94.8%; in assay [8], 86.5%; in [9], 112%; in [10], 50.2%.

Consider `CCC[CH2][Sn]([CH2]CCC)([CH2]CCC)[O]c1ccc(Cl)cc1Cl`, for which the growth in assay [1] was -99.4% (active); in [2] it was -65% (active); in [3] it was -61.5% (active); in [4] it was -78.2% (active); in assay [5] it was -96.2% (active); in assay [6] it was -91% (active). Further, the growth is -37% (active) in [7], -83.4% (active) in assay [8], -88.8% (active) in assay [9] and -83.9% (active) in [10].

With `C[C@]12CC[C@H]3[C@@H](CC4SC(N)=NC45C/C(=N/NC(N)=O)CC[C@]35C)[C@@H]1CCC2=O` (stereo not given in full), the growth in assay [1] is 31.1%; in assay [2] it was -38.5% (active); in [3], 3.07% (active); in assay [4], 35.2%; in [5], 7.08% (active); in assay [6], -6.41% (active). Also, the growth in assay [7] was 45.7%; in [8], 87.2%; in assay [9], 105%; in assay [10], -51.1% (active).

In the case of `O=C1Nc2ccccc2C2c3cccn3-c3ccccc3CN12` (stereo not given), the growth in [1] was 84.8%; in assay [2], 12.4%; in assay [3] it was 52%; in [4], 39.2%; in assay [5] it was 59.8%; in [6], 75.1%. Besides, the growth was 59.8% in [7], 55.1% in [8], 57.3% in assay [9] and 20.2% in assay [10].

Consider `CCOC(=O)[C@@H](C)C[C@H](Cc1ccccc1)NC(=O)c1csc([C@@H](C[C@H](C(C)C)N(C)C(=O)[C@H](CCC(C)C)NC(=O)[C@H]2CCCCN2C)OC(C)=O)n1`, for which the growth in assay [1] was 15.7%; in assay [2] it was 7.91% (active); in [3], 33.1%; in assay [4], 1.66% (active); in assay [5] it was 12.6%; in assay [6] it was 22.1%. The growth in assay [7] is 12.2%; in assay [8], -10.2% (active); in assay [9], 46.9%; in assay [10], -7.2% (active).

On to `CCCCCCCCOC(=O)CCN1CC1`, for which the growth in assay [1] is 98.5%; in assay [2], 119%; in [3], 110%; in [4] it was 114%; in [5] it was 107%; in assay [6], 95.9%. Also, the growth in assay [7] is 120%; in [8] it was 99.4%; in assay [9] it was 103%; in [10], 107%.

With `CNC(=O)Oc1cccc(C(F)(F)F)c1`, the growth is 128% in assay [1]; 113% in assay [2]; 140% in assay [3]; 103% in assay [4]; 146% in [5]; 118% in assay [6]. For the same compound, the growth in assay [7] was 130%; in assay [8] it was 122%; in assay [9], 102%; in assay [10] it was 101%.

`O=C(CC1(O)C(=O)N(Cc2ccccc2)c2ccccc21)c1ccc(C(=O)NCC2CCC3(CC2)OOC2(CCCCC2)OO3)cc1` (stereo not given): the growth in assay [1] is -100% (active); in [2] it was -48.3% (active); in assay [3], -73% (active); in assay [4], -65.8% (active); in assay [5], -81% (active); in assay [6], -62% (active). The growth in assay [7] is 10.7%; in assay [8], -83.2% (active); in assay [9] it was -21% (active); in assay [10], 13.1%.

Consider `CC(=O)[C@H]1CC[C@H]2[C@@H]3CC[C@H]4C[C@H](N)CC[C@]4(C)[C@H]3CC[C@]12C`, for which the growth in assay [1] was 92.2%; in assay [2], 56%; in assay [3], 82.9%; in assay [4], 72.7%; in assay [5], 66.8%; in assay [6] it was 92%. The growth was 99.6% in assay [7], 84.6% in [8], 55.2% in assay [9] and 68.3% in [10].
